Format in all cases: functional
In test [1] the test system is Plasmodium falciparum. The test can be described thus: GSK_TCMDC: Inhibition of Plasmodium falciparum 3D7 in whole red blood cells, using parasite LDH activity as an index of growth. Test compounds present at 2uM.
Test [2] relates to Plasmodium falciparum. The experiment in a line: GSK_TCMDC: Inhibition of Plasmodium falciparum Dd2 in whole red blood cells, using parasite LDH activity as an index of growth. Test compounds present at 2uM.
The test system of another test is HepG2. The experiment in a line: GSK_TCMDC: Percent inhibition of human HepG2 cell line. Test compounds present at 10uM.

Molecules are shown by their SMILES.

What is called Inhibition is how much of the control response was suppressed. `COc1cccc(CN2CCN(C(c3ccccc3)c3ccccc3)CC2)c1O.O=C(O)C(=O)O`: the Inhibition in the test on Plasmodium falciparum [1] is on record as 99%; in the test on Plasmodium falciparum [2] it was 98%; in the test on HepG2, 6%.

For the compound `CC(=O)Nc1ccc(C(=O)NC2CCN(c3ccnc4cc(Cl)ccc34)CC2)cc1.O=C(O)C(F)(F)F`, the Inhibition was found to be 100% in the test with Plasmodium falciparum [1], 99% in the test on Plasmodium falciparum [2] and 5% with HepG2.

For `CC(C)c1cccc(OCC2CCN(c3ncc(C(=O)Nc4ccccc4)cc3Cl)CC2)c1`, the Inhibition is 89% with Plasmodium falciparum [1], 88% in the test with Plasmodium falciparum [2] and 9% in the test on HepG2.

`FC(F)(F)c1ccc2[nH]c(-c3ccc(-c4ccc(CNCCc5ccncc5)cc4)cc3)nc2c1.O=C(O)C(F)(F)F`: the Inhibition with Plasmodium falciparum [1] worked out at 100%; in the test with Plasmodium falciparum [2] it was 100%; in the test with HepG2, 26%.

Take `Br.CC1CCC2(CC1)N=C(N)N=C(N)N2OCc1ccc(Br)c2ccccc12` (configuration not stated): the figures for the Inhibition with Plasmodium falciparum [1], with Plasmodium falciparum [2] and with HepG2 were 96%, 40% and 46%, respectively.

For the compound `Cl.O=C(C=Cc1cccc(F)c1)NC1CCC(CCN2CCc3ccc(-c4cnccn4)cc3CC2)CC1` (configuration not stated), the Inhibition is 100% with Plasmodium falciparum [1], 67% with Plasmodium falciparum [2] and 51% in the test on HepG2.

For `Cc1ccc(Cl)cc1N1CCN(CCCNC(=O)C2CCN(c3nc4ccccc4[nH]3)CC2)CC1`, the values for the Inhibition in the test with Plasmodium falciparum [1], in the test on Plasmodium falciparum [2] and with HepG2 were 88%, 0% and 41%, respectively.

Consider `CS(=O)(=O)c1ccc(Nc2ncc(-c3ccc(S(C)(=O)=O)cc3)c(OCC(F)(F)F)n2)cc1`, for which the Inhibition came to 97% in the test with Plasmodium falciparum [1], 98% in the test on Plasmodium falciparum [2] and 0% with HepG2.

Take `O=C(NCCc1cccc(F)c1)c1cc(Br)cc(N2CCN(c3ccncc3)CC2)c1.O=C(O)C(F)(F)F`: the Inhibition in the test with Plasmodium falciparum [1] is on record as 100%; in the test with Plasmodium falciparum [2] it was 86%; in the test on HepG2 it was 34%.

`CC1CN(Cc2cccc(-c3ccc(-c4nc5ccccc5[nH]4)cc3)c2)CC(C)O1.O=C(O)C(F)(F)F` (configuration not stated): the figures for the Inhibition with Plasmodium falciparum [1], in the test with Plasmodium falciparum [2] and in the test with HepG2 were 90%, 88% and 37%, respectively.

Take `O=C(Nc1cccc(CN2CCN(Cc3ccc(O)cc3)CC2)c1)c1cc2ccccc2o1.O=C(O)C(F)(F)F`: the Inhibition worked out at 81% in the test with Plasmodium falciparum [1], 12% in the test on Plasmodium falciparum [2] and 8% in the test with HepG2.

On to `CCOC(=O)N1CCN(CCCNc2c3ccccc3nc3ccccc23)CC1.Cl`, for which the Inhibition in the test with Plasmodium falciparum [1] is 90%; in the test on Plasmodium falciparum [2], 20%; in the test on HepG2, 5%.

As for `CN(C)c1ccc(CN2CCC(CNC(=O)c3cc(-c4cccc(C(F)(F)F)c4)cs3)C2)cc1.O=C(O)C(F)(F)F` (configuration not stated), the figures for the Inhibition in the test with Plasmodium falciparum [1], in the test on Plasmodium falciparum [2] and in the test with HepG2 were 96%, 34% and 39%, respectively.

Take `O=C(NCCN1CCCCC1)c1ccc(CNC(=O)c2ccc(O)c(-c3cccc(C(F)(F)F)c3)c2)cc1`: the Inhibition in the test with Plasmodium falciparum [1] stood at 94%; with Plasmodium falciparum [2], 47%; in the test on HepG2, 3%.

Regarding `COc1ccc(N2CCN(CCCCNC(=O)c3ccc(NC(=O)c4cc(Cl)cc(Cl)c4)cc3)CC2)c(OC)c1.Cl`, the Inhibition in the test with Plasmodium falciparum [1] came out at 100%; in the test on Plasmodium falciparum [2], 84%; in the test on HepG2, 21%.

As for `COc1ccc(Nc2ncc3c(-c4cccc(NC(=O)Cc5cccc(F)c5)c4)c[nH]c3n2)cc1OC`, the Inhibition was 100% in the test with Plasmodium falciparum [1], 68% in the test with Plasmodium falciparum [2] and 24% with HepG2.

With `CCNc1cc(C(=O)N[C@@H](Cc2ccoc2)[C@H](O)CNC(C)CCCC(C)C)cc(N2CCCCS2(=O)=O)c1.Cl` (some centres not stated), the Inhibition was determined as 99% in the test on Plasmodium falciparum [1], 68% in the test on Plasmodium falciparum [2] and 0% with HepG2.

For `CC(C)CC(=O)N1CCNC[C@@H]1C(=O)NC1CC1.O=C(O)C(F)(F)F`, the Inhibition in the test with Plasmodium falciparum [1] is listed as 82%; in the test with Plasmodium falciparum [2], 0%; with HepG2 it was 0%.

Regarding `COc1ccc2ncc(F)c(CCN3CC4CCCC4(CNCc4ccc5c(n4)NC(=O)CS5)C3)c2n1.Cl` (configuration not stated), the results for the Inhibition in the test with Plasmodium falciparum [1], in the test with Plasmodium falciparum [2] and in the test with HepG2 were 87%, 28% and 18%, respectively.

As for `CN(C)c1ccc(CN2CCC(CNC(=O)c3cc(-c4ccccc4F)cs3)C2)cc1.O=C(O)C(F)(F)F` (configuration not stated), the results for the Inhibition with Plasmodium falciparum [1], with Plasmodium falciparum [2] and in the test with HepG2 were 100%, 33% and 35%, respectively.

In the case of `COc1ccc(S(=O)(=O)Nc2cc(Br)cc3c2OCCC3)cc1N1CCN(C(=O)C(Cl)(Cl)Cl)CC1`, the Inhibition in the test on Plasmodium falciparum [1] came to 90%; in the test on Plasmodium falciparum [2], 51%; with HepG2 it was 4%.

For the compound `CC(Cc1ccc(OCCN2CCN(c3cccc(Cl)c3)CC2)cc1)NCC(O)c1cccc(C(F)(F)F)c1.Cl` (configuration not stated), the Inhibition with Plasmodium falciparum [1] was 99%; in the test with Plasmodium falciparum [2] it was 98%; in the test with HepG2, 100%.

Consider `CN(CCCc1c[nH]c2ccccc12)CC1CCN(C(=O)/C=C/c2ccc(Cl)c(Cl)c2)CC1`, for which the Inhibition is on record as 99% in the test with Plasmodium falciparum [1], 25% in the test on Plasmodium falciparum [2] and 37% in the test on HepG2.

Turning to `COc1ccc2nc(-c3ccc(C(=O)NCCCN4CCN(c5cc(Cl)ccc5OC)CC4)cc3)[nH]c2c1`, the Inhibition with Plasmodium falciparum [1] is listed as 97%; in the test with Plasmodium falciparum [2] it was 53%; with HepG2, 0%.

With `Cc1cc(N[C@@H](Cc2ccccc2)C(=O)NCCCOC(C)C)nc(NCCc2ccc(F)cc2)n1.O=C(O)C(F)(F)F`, the results for the Inhibition in the test on Plasmodium falciparum [1], in the test with Plasmodium falciparum [2] and with HepG2 were 100%, 36% and 15%, respectively.

Regarding `CCCCCCOc1ccc(C(=O)N[C@H]2CCN(CCCCCNC(=O)/C=C/c3ccc(Cl)c(Cl)c3)C2)cc1`, the Inhibition with Plasmodium falciparum [1] was determined as 99%; in the test on Plasmodium falciparum [2], 25%; with HepG2 it was 10%.

As to `Cc1c(CN2CCCCC2)cccc1OCCCNc1nc(NCCc2ccc(O)cc2)nc(N2CCNCC2)n1.O=C(O)C(F)(F)F`, the Inhibition worked out at 100% with Plasmodium falciparum [1], 23% in the test on Plasmodium falciparum [2] and 26% with HepG2.

Consider `Cc1cc(NC(=O)c2cccs2)ccc1OC1CCN(Cc2ccccc2)C1.O=C(O)C(F)(F)F` (configuration not stated), for which the results for the Inhibition in the test on Plasmodium falciparum [1], in the test with Plasmodium falciparum [2] and in the test on HepG2 were 84%, 87% and 7%, respectively.

Take `Nc1nc(N)c2c(ccc3c2ccn3Cc2cccc3ccccc23)n1`: the Inhibition with Plasmodium falciparum [1] stood at 99%; in the test on Plasmodium falciparum [2], 95%; with HepG2, 65%.

The record behind these values is ChEMBL document CHEMBL1157539, “Thousands of chemical starting points for antimalarial lead identification” (Nature, 2010).
